# Measured values: the supplement of paper PMC13380429
# How the values were obtained:
# [1] = system: Vero E6 infected with SARS-CoV-2; assay: morphology score (similarity to uninfected cells); higher = more like uninfected cells; settings: 24 h
# [2] = system: Vero E6 infected with SARS-CoV-2; assay: SARS-CoV-2 infection rate relative to infected DMSO; higher = more infection, active = 60 or less; settings: 24 h
# [3] = system: Vero E6 infected with SARS-CoV-2; assay: inhibition of SARS-CoV-2 cytopathic effect; higher = more antiviral protection, active = above 15; settings: 48 h
smiles,measurement,setting,value
CCCN(CCC)[C@H]1CCc2cccc(O)c2C1 [8-hydroxy-DPAT] (10 µM),morphology score,[1],0.0607
same,SARS-CoV-2 infection rate,[2],98.5% (inactive)
Nc1nc(Nc2ccccc2)nc2c1ncn2[C@@H]1O[C@H](CO)[C@@H](O)[C@H]1O (10 µM),morphology score,[1],0.144
same,SARS-CoV-2 infection rate,[2],102% (inactive)
OC[C@H]1O[C@H](O[C@H]2O[C@H](CO)[C@@H](O)[C@H](O)[C@H]2O)[C@H](O)[C@@H](O)[C@@H]1O [cabaletta] (10 µM),morphology score,[1],-0.0856
same,SARS-CoV-2 infection rate,[2],104% (inactive)
CC[C@H](CO)Nc1nc(NCc2ccccc2)c2ncn(C(C)C)c2n1 [roscovitine] (10 µM),morphology score,[1],-0.0602
same,SARS-CoV-2 infection rate,[2],96% (inactive)
COc1ccc(CN(C(=O)[C@@H](N)Cc2c(C)cc(C(N)=O)cc2C)[C@@H](C)c2ncc(-c3ccccc3)[nH]2)cc1C(=O)O [eluxadoline] (10 µM),morphology score,[1],0.15
same,SARS-CoV-2 infection rate,[2],117% (inactive)
OCc1c[nH]c2ccccc12 [indole-3-carbinol] (10 µM),morphology score,[1],0.0621
same,SARS-CoV-2 infection rate,[2],94.5% (inactive)
CC(C)COc1ccc(CNC(=O)N(Cc2ccc(F)cc2)C2CCN(C)CC2)cc1 [pimavanserin] (10 µM),morphology score,[1],0.709
same,SARS-CoV-2 infection rate,[2],23% (active)
CC[C@H](CO)Nc1nc(Nc2cccc(-c3ccccn3)c2)c2ncn(C(C)C)c2n1 (10 µM),morphology score,[1],-0.214
same,SARS-CoV-2 infection rate,[2],116% (inactive)
C[C@H]1CNCCCN1S(=O)(=O)c1cccc2cncc(F)c12 [ripasudil] (10 µM),morphology score,[1],0.438
same,SARS-CoV-2 infection rate,[2],112% (inactive)
Cc1cc(=O)n(-c2ccccc2)n1C [phenazone] (10 µM),morphology score,[1],-0.0495
same,SARS-CoV-2 infection rate,[2],108% (inactive)
C=CC(=O)Nc1cccc(Oc2nc(Nc3ccc(N4CCN(C)CC4)cc3OC)ncc2Cl)c1 (0.833333 µM),morphology score,[1],-0.0953
same,SARS-CoV-2 infection rate,[2],115% (inactive)
CO[C@@H](C(=O)N1Cc2[nH]nc(NC(=O)c3ccc(N4CCN(C)CC4)cc3)c2C1)c1ccccc1 [danusertib] (10 µM),morphology score,[1],0.109
same,SARS-CoV-2 infection rate,[2],115% (inactive)
Cc1c(NC(=O)c2cccnc2)c(=O)n(-c2ccccc2)n1C [nifenazone] (10 µM),morphology score,[1],0.0329
same,SARS-CoV-2 infection rate,[2],102% (inactive)
COc1ccc2cc(-c3nc(-c4ccc([S+](C)[O-])cc4)[nH]c3-c3ccncc3)ccc2c1 (configuration not stated) [tie2-kinase-inhibitor] (10 µM),morphology score,[1],0.619
same,SARS-CoV-2 infection rate,[2],72.5% (inactive)
CC(=O)O[C@H]1C[C@H](O[C@H]2[C@@H](O)C[C@H](O[C@H]3[C@@H](O)C[C@H](O[C@H]4CC[C@@]5(C)[C@H](CC[C@@H]6[C@@H]5C[C@@H](O)[C@]5(C)[C@@H](C7=CC(=O)OC7)CC[C@]65O)C4)O[C@@H]3C)O[C@@H]2C)O[C@H](C)[C@H]1O[C@@H]1O[C@H](CO)[C@@H](O)[C@H](O)[C@H]1O [lanatoside-C] (0.833333 µM),morphology score,[1],-0.0895
same,SARS-CoV-2 infection rate,[2],102% (inactive)
COC(=O)c1ccc(N2CCN(C)CC2)c(NC(=O)c2cccc(OC)c2)c1 (10 µM),morphology score,[1],0.142
same,SARS-CoV-2 infection rate,[2],105% (inactive)
O=C(NC(O)C(Cl)(Cl)Cl)NC(O)C(Cl)(Cl)Cl (configuration not stated) [dicloralurea] (10 µM),morphology score,[1],0.108
same,SARS-CoV-2 infection rate,[2],106% (inactive)
CC(C)OC(=O)C(C)(C)Oc1ccc(C(=O)c2ccc(Cl)cc2)cc1 [fenofibrate] (10 µM),morphology score,[1],0.0415
same,SARS-CoV-2 infection rate,[2],101% (inactive)
Clc1ccccc1CN1CCc2sccc2C1 [ticlopidine] (10 µM),morphology score,[1],0.199
same,SARS-CoV-2 infection rate,[2],92.5% (inactive)
O=C(COc1cccc2c(=O)[nH]ccc12)c1ccccc1 (10 µM),morphology score,[1],0.0752
same,SARS-CoV-2 infection rate,[2],87% (inactive)
CC(O)COC[C@H]1O[C@@H]2O[C@H]3[C@H](O)[C@@H](O)[C@@H](O[C@H]4[C@H](O)[C@@H](O)[C@@H](O[C@H]5[C@H](O)[C@@H](O)[C@@H](O[C@H]6[C@H](O)[C@@H](O)[C@@H](O[C@H]7[C@H](O)[C@@H](O)[C@@H](O[C@H]8[C@H](O)[C@@H](O)[C@@H](O[C@H]1[C@H](O)[C@H]2O)O[C@@H]8COCC(C)O)O[C@@H]7COCC(C)O)O[C@@H]6COCC(C)O)O[C@@H]5COCC(C)O)O[C@@H]4COCC(C)O)O[C@@H]3COCC(C)O (stereo partly drawn) [hydroxypropyl-beta-cyclodextrin] (10 µM),morphology score,[1],0.254
same,SARS-CoV-2 infection rate,[2],99% (inactive)
c1cc(CN2CCCCC2)cc(OCCCNc2nc3ccccc3s2)c1 [zolantidine],inhibition of SARS-CoV-2 cytopathic effect,[3]; 1 nM,0.78% (inactive)
same,inhibition of SARS-CoV-2 cytopathic effect,[3]; 8.33 nM,3.51% (inactive)
same,inhibition of SARS-CoV-2 cytopathic effect,[3]; 100 nM,1.37% (inactive)
same,inhibition of SARS-CoV-2 cytopathic effect,[3]; 833.33 nM,4.09% (inactive)
same,inhibition of SARS-CoV-2 cytopathic effect,[3]; 10000 nM,4.6% (inactive)
